High-throughput results (PubChem)
CYP2C19 activ: human CYP2C19 activators, primary screen, biochemical, luminescence. recombinant CYP2C19, luciferin-H EGE luminescence; active compounds read high; 0 = fully inhibited enzyme, 1 = untreated enzyme. activation factor at 5 µM. 96,000 tested, under 10 active. AID 1025, 2008;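 active means activation factor of at least 2 at 5 µM in the primary screen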
CYP2C9 inh: blockers of cytochrome P450 2C9 activity – biochemical, luminescence, ADME assay, primary screen | P11712 | CYP2C9 Supersomes, luciferin-H conversion | inhibition, % at 5 µM | hit rate 20% among 96,000;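 active means blocking of liver enzyme CYP2C9 beyond about 50% at 5 µM, limit read from the data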
Target sequence (P11712 whole entry, looked up): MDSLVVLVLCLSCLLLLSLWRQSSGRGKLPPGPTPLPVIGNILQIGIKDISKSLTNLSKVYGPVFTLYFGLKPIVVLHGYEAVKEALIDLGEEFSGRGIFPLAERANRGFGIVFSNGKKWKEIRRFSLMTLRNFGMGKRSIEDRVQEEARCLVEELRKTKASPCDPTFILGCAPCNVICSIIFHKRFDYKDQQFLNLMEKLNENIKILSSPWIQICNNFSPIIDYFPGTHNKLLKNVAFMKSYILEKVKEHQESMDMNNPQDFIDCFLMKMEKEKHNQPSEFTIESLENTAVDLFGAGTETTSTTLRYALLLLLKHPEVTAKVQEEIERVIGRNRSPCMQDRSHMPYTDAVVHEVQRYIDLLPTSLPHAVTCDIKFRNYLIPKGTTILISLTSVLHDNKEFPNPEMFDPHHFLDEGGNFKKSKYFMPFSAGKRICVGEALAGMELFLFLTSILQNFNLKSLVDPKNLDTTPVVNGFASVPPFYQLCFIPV
CYP2C9 act: human CYP2C9 activators, primary screen, biochemical, luminescence; recombinant CYP2C9, luciferin-H conversion; active compounds read high; factor 1 = untreated enzyme, 0 = blocked; hit rate 1.4% among 96,000; activation factor at 5 µM; Cytochrome P450 2C9 (Homo sapiens), P11712; AID 1024, 2008;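 active means activation factor of 2 or more for CYP2C9 at a 5 µM dose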
PostGolgi yeast: phenotypic screen on post-Golgi transport, primary screen; post-Golgi transport phenotypic cell assay; inhibition, % at 10 µM; hit rate 0.9% among 98,000;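 further: yeast cells grown in 1536-well plates; yeast grown about 18 h at 30C before absorbance read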
CYP2C19 inh: blockers of cytochrome P450 2C19 activity – biochemical, luminescence, ADME assay, primary screen; hit rate 21% among 96,000; P33261; AID 778, 2007; inhibition, % at 5 µM; CYP2C19 Supersomes, luciferin-H EGE luminescence, 30 min;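 active means CYP2C19 inhibition above a set limit at 5 µM in the primary screen, cut at about 50% in these data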
PostGolgi ctrl: growth inhibition of yeast control strain, primary screen, counter-screen for post-Golgi transport modulator project | efflux-deficient yeast background strain, growth absorbance A615, 16 h | inhibition, % at 10 µM | hit rate 5% among 98,000 | AID 738, 2007
Each line names hits and unclear results; the compound was inactive in the other large screens. Hits are enriched below; roughly 32% of the tested compounds scored in any of these assays. Unless noted, no stated cut-off is given here; in the data, active means inhibition above about 30%; inactive means the rest.

CCc1nc2ccccc2c(C(=O)Oc2cccc3cccnc23)c1C	none
O=[N+]([O-])c1ccccc1N/N=C\c1ccccc1Cl	CYP2C19 inh 63.8
Cc1ccc2nc3sc(-c4nnc(-c5ccccc5[N+](=O)[O-])o4)c(N)c3cc2c1	none
O=C(CN1CCSCC1)N/N=C/c1ccc(F)c(F)c1	none
CCOC(=O)c1nc(Nc2ccc(C)cc2)c2ccccc2n1	CYP2C9 inh 66, CYP2C19 inh 71
CCOc1ccc(C2C=C(c3ccc(C)cc3)Nc3ncnn32)cc1 (centres undefined)	PostGolgi ctrl 38
Cc1cc2nn(-c3cccc4ccccc34)nc2cc1N	CYP2C9 inh 58
O=C(O)c1ccccc1OCCOCCOc1ccccc1C(=O)O	none
C=C(C)CSc1nc2nc(C)cc(C)n2n1	none
Cc1ccc(S/C=C\C(=O)c2ccccc2)cc1	none
CN(C)S(=O)(=O)N1CCN(C(=O)c2ccccc2Cl)CC1	CYP2C19 inh 76.0
CC1(C)CC(=O)C=C(NC2CCCCCC2)C1	none
COc1ccc(Cn2c(=O)oc3ccc(C)cc32)cc1OC	CYP2C9 inh 79.4, CYP2C19 inh 98.3
O=C(NCCc1ccccc1)C1CCCN(S(=O)(=O)c2cccnc2)C1 (centres undefined)	none
O=C(Cn1ncc2c(=O)oc3ccccc3c21)NC1CC1	none
COc1cccc(CNC(=O)Cn2cccc2)c1	none
Cc1ccc(N2CC(C(=O)N3CCc4ccccc4C3)CC2=O)cc1 (centres undefined)	CYP2C9 inh 66.8
CCCCOc1ccc(C(=O)Oc2ccc(C)nc2)cc1	CYP2C9 inh 55
CCOC(=O)N1CCN(C(=O)CCn2nc(-c3ccccc3)ccc2=O)CC1	none
O=C(CC1Sc2ncnn2C1=O)Nc1ccccc1 (centres undefined)	none
Cc1c(C2N3CC4(C)CN2CC(C)(C3)C4=O)c2ccccc2n1C (centres undefined)	none
CCN(CC)C(=O)COC(=O)c1cc(-c2ccc(OC)cc2)nc2ccccc12	CYP2C9 inh 98, CYP2C19 inh 91, PostGolgi ctrl 40
CC(=O)c1cc2c(cc1NC(=O)CN1CCCCCCC1)OCO2	CYP2C9 inh 69, CYP2C19 inh 83
O=C(COC(=O)C1=COCCO1)Nc1ccc2c(c1)OCO2	none
O=C(CCn1cccc1)Nc1cccc(F)c1	CYP2C19 inh 50
O=c1[nH]c(SCc2nc3ccccc3n2Cc2ccccc2)nc2ccccc12	none
CCOc1cc(CN2CCOCC2)cc(C(C)=O)c1	none
CCCCn1c(=N)n(CC(O)COc2ccccc2)c2ccccc21 (centres undefined)	none
CCOCc1nnc(NC(=O)c2c(OC)cccc2OC)s1	none
COc1cccc(C2C(C(=O)c3cccs3)=C(O)C(=O)N2CCCn2ccnc2)c1OC (centres undefined)	CYP2C9 inh 89, CYP2C19 inh 77 (no result: PostGolgi yeast, PostGolgi ctrl)
O=C(CCC1CCCCC1)Nc1ccc(S(=O)(=O)Nc2nccs2)cc1	CYP2C9 inh 62.6
COc1ccc(CCn2c(N)c(C(=O)NCc3ccco3)c3nc4ccccc4nc32)cc1OC	CYP2C9 inh 56, CYP2C19 inh 77
Clc1ccc(NCc2nncn2-c2ccccc2)cc1	CYP2C19 inh 98
COc1cccc(NC(=O)Cc2c(C(=O)O)[nH]c3ccccc23)c1	none
O=C1c2ccccc2C(Nc2ccc3c(c2)OCCO3)N1Cc1ccc2c(c1)OCO2 (centres undefined)	CYP2C9 inh 80, CYP2C19 inh 78
COc1ccc(CCn2c(N3CCN(Cc4ccccc4)CC3)nc3c2c(=O)[nH]c(=O)n3C)cc1	CYP2C19 inh 62.1
Cn1cc(C(=O)N2CCN(C(=O)c3ccco3)CC2)c2c3ccccc3n(C)c2c1=O	none
Cc1ccc(S(=O)(=O)N2CCOCC2)cc1C(=O)NCCCn1ccnc1	CYP2C9 inh 76, CYP2C19 inh 65
O=C(NCC1CCCO1)c1ccc(CS(=O)(=O)c2ccc(Br)cc2)o1 (centres undefined)	none
O=C(Nc1ccc2c(c1)OCO2)N1CCN(C/C=C/c2ccccc2)CC1	none
O=C(c1ccc(C(=O)N2CCOCC2)nc1)N1CCOCC1	none
CCCCC(=O)Nc1ccc(C(=O)N2CCN(c3ccccc3OC)CC2)cc1	CYP2C9 inh 77, CYP2C19 inh 57
COC(=O)CSc1nc(SCc2ccccc2Cl)nc2c1CCCC2	CYP2C9 inh 69
CCOC(=O)c1cnc(SC2CCc3ccccc3C2=O)nc1N (centres undefined)	CYP2C19 inh 81
CCOc1c2ccc(C(=O)NCc3ccc4c(c3)OCO4)cc2nn1CC	none
COc1ccc(CCCc2nnc(SCC(=O)Nc3ncc(C)s3)o2)cc1	PostGolgi ctrl 43
CN1C(=O)C2(c3ccccc31)C1CCCC=C1C(C#N)=C(N)C2(C#N)C#N (centres undefined)	none
Cc1sc2ncnc(Oc3ccc(-n4ccnc4)cc3)c2c1C	CYP2C9 inh 99, CYP2C19 inh 100
Nc1nonc1C(=O)NCCNC(=O)c1ccccc1F	none (no result: CYP2C19 activ, CYP2C9 inh, CYP2C9 act, CYP2C19 inh)
CCOC(=O)N1CCN(C(=O)C(NS(=O)(=O)c2cccc3nsnc23)c2ccccc2)CC1 (centres undefined)	CYP2C9 inh 73
COc1ccc(-c2nc(NC(=O)c3cc(C(C)(C)C)nn3C)sc2C)cc1	none
COc1cc(S(=O)(=O)Nc2ncccc2C)c(OC)cc1Cl	CYP2C19 inh 91.1
OCCCc1nc2n(n1)C(c1ccccc1)C=C(c1ccc(F)cc1)N2 (centres undefined)	none (no result: CYP2C19 activ, CYP2C9 inh, CYP2C9 act, CYP2C19 inh)
COc1ccc2[nH]c(=O)c(NC(N)=S)nc2c1	none
COc1ccc(C(=O)n2c(SC)nc3cc4c(cc32)OCCO4)cc1	CYP2C9 inh 54
COc1cccc(-c2cc(C(=O)NCCCn3ccnc3)no2)c1	CYP2C9 inh 70.6, CYP2C19 inh 80.2
O=C(O)c1ccccc1C(=O)OCc1ccccc1	none
O=C(c1ccccc1)c1ccc2nc[nH]c2c1	CYP2C19 inh 57
Cc1nc2ccccc2cc1C(=O)NCc1ccco1	none (no result: PostGolgi yeast, PostGolgi ctrl)
Nc1c(C(=O)NCc2ccco2)c2nc3ccccc3nc2n1CCc1ccccc1F	CYP2C9 inh 52
CNC(=O)C(C)NS(=O)(=O)c1ccc(F)cc1 (centres undefined)	CYP2C19 inh 81
Clc1ccc(/C=N/Nc2nc(Cl)nc3ccccc23)cc1	none
